Wee1 degr inh: inhibitors of human Wee1 degradation | P30291 | HeLa Luc-Wee1K328M stability, luciferase luminescence; 100% = proteasome inhibitor MG132 effect | reporter increase, % at 5 µM | 1.2% of 220,000 active | AID 1321;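 active means activation above the mean of all tested compounds plus 3 SD, set per screening run, cut at about 8.8% in these data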;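 further: cells exposed to compound for 20 h before luminescence read; 0% = DMSO alone and 100% = MG132 at 30 µM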
hgDAF12 agonist: hgDAF-12 agonism, primary luciferase screen; HEK293 GAL4-hgDAF12 UAS-luciferase reporter, agonist luminescence; normalized to butyrate control; activation, % at 6.8 µM; 1.8% of 370,000 active; AID 687014;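 active means activation above a cutoff set at the mean of all screened compounds plus 3 SD, cut at about 10% in these data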;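 further: 0% = DMSO wells and 100% = sodium butyrate wells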
hcDAF-12 act: activates DAF-12 receptor from parasite H. contortus | activation, % at 6.8 µM | HEK293 hcDAF-12 lit1-tk-luc reporter, luminescence; 0% DMSO, 100% Δ7-dafachronic acid | 1.4% of 370,000 active;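 active means activation above the mean of all tested compounds plus 3 SD, cut at about 5.5% in these data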;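 further: 100% = response to 3 µM Δ7-dafachronic acid high control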
DAX1 inh-1: blocks DAX1 repression of SF-1 activated StAR promoter | 1.1% of 370,000 active | inhibition, % at 6.8 µM | HEK293T StAR-luciferase reporter, SF-1/DAX-1 repression relief | AID 652010;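 active means inhibition above the mean over all tested compounds plus 3 SD, cut at about 3.6% in these data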;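 further: 0% = DAX-1 cells with DMSO and 100% = cells lacking DAX-1 with DMSO; higher inhibition means more luminescence from relief of DAX-1 repression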
ssDAF12 agonist: activates DAF-12 receptor from parasite S. stercoralis. HEK293 ssDAF-12/GRIP1 lit1-tk-luc reporter, luminescence; % of 3 µM dafachronic acid response. 1% of 370,000 active. activation, % at 6.8 µM;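 active means activation above the mean over all tested compounds plus 3 SD, cut at about 0.9% in these data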;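 further: 0% = DMSO-only wells and 100% = 3 µM delta7-dafachronic acid wells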
DAX1 inh-2: NR0B1 (DAX1) inhibition; HEK293 Gal4-DAX1 luciferase reporter, luminescence; inhibition, % at 6.75 µM; 0.99% of 340,000 active; P51843;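 active means inhibition above the mean over all tested compounds plus 3 SD, cut at about 4.2% in these data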;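 further: 0% = DAX1-transfected cells with DMSO and 100% = empty-vector control cells with DMSO; inhibition shows as a rise in luminescence from relieved DAX1 repression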
Target sequence (P51843 207-470 limits assumed): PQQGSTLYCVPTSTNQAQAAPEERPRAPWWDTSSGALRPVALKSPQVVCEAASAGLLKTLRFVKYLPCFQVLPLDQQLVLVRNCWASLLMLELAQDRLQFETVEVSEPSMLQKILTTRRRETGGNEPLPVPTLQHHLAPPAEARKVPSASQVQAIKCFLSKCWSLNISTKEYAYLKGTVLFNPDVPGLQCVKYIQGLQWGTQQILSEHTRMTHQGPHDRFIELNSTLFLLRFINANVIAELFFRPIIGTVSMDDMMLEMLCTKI
Starred values were filed as active, the others as inactive; . = no result given. The list is not random: actives were taken first. Their share in the collection is about 4.6%.

SMILES	Wee1 degr inh	hgDAF12 agonist	hcDAF-12 act	DAX1 inh-1	ssDAF12 agonist	DAX1 inh-2
COc1ccc(-n2c(Cc3cccn3C)nnc2SCC(=O)N2CCOCC2)cc1	13.1*	0.0	-0.6	-0.2	-1.6	0.2
CC(C(=O)Nc1sc2c(c1C#N)CCCCC2)N1C(=O)c2ccccc2C1=O (configuration not stated)	-2.4	3.2	3.8	0.2	1.1*	1.8
COc1cccc(/C=N\N2CCN(c3ccc(C)cc3)CC2)c1O	.	1.0	-2.2	-0.2	-1.1	.
CC(=O)c1c(C)[nH]c(C(=O)Nc2nccs2)c1C	2.9	12.0*	1.4	0.3	-1.0	0.3
CCN(CC)C(=O)c1cccc(-c2csc(C(C)(O)c3ccc(OC)cc3)n2)c1 (configuration not stated)	.	-3.1	-2.9	-6.5	-1.5	.
COc1ccccc1NC(=O)N1CCCC(C(=O)Nc2cccc(C)c2C)C1 (configuration not stated)	0.1	0.3	-0.1	0.2	-1.4	7.5*
FC(F)(F)c1ccc(Oc2ccc(Cl)cc2Br)nc1	1.0	-0.5	-0.8	0.2	24.8*	-0.1
O=C(NCCCCNC(=O)c1ccc(Br)s1)c1ccc(Br)s1	16.5*	-2.3	-1.2	-0.2	-1.2	-0.1
COC(=O)c1cn(NC(=O)Cc2cccc(OC)c2)c(=O)c2ccccc12	-2.6	1.9	-0.6	-0.3	-1.4	4.2*
CCCCNC(=O)CSc1nc2ccsc2c(=O)n1CCCC(=O)NCCc1ccc(S(N)(=O)=O)cc1	-0.6	2.8	0.0	0.8	-1.8	6.1*
O=S1(=O)c2c(NCc3ccco3)cccc2Oc2ccccc2CN1Cc1cn(Cc2ccc(F)cc2)nn1	.	-1.7	-2.1	-0.3	-1.5	.
COc1cccc(NC(=O)n2nc(N)cc2-c2ccc(Cl)cc2)c1	-1.8	12.0*	-0.1	-0.6	-0.6	-0.6
CCC(C)c1c(NS(=O)(=O)c2ccc(C)cc2)o[nH]c1=O (configuration not stated)	.	-0.6	0.1	1.0	-1.1	0.2
Cc1cc(=O)[nH]c(N/N=C/c2ccccc2C(F)(F)F)n1	-3.3	0.9	1.0	-0.2	-2.0	1.1
c1ccc2cc(Cn3ccc4ccc(-c5ccc6cc[nH]c6c5)cc43)ccc2c1	.	0.0	2.7	-0.6	1.2*	.
CC(C)(C)n1nnnc1C1c2ccccc2C(=O)N1CCc1c[nH]c2ccccc12 (configuration not stated)	.	1.2	3.9	4.2*	0.1	.
Cc1nc2nc(-c3ccccc3)nn2c(C)c1C	.	10.5*	4.4	0.5	0.4	3.3
COc1ccc(C(=O)N2CCCC(C)(C(=O)NS(=O)(=O)C3CC3)C2)cc1 (configuration not stated)	.	0.8	-1.8	-0.8	-1.0	.
COC(=O)C1C(c2ccccc2)NC(=O)NC1(O)C(F)(F)Cl (configuration not stated)	-0.2	-0.6	-0.3	0.5	-0.7	4.7*
O=C(Nc1ccc(F)cc1)c1nc[nH]c1C(=O)O	.	1.6	-0.4	0.9	-0.7	4.3*
C/C(Cn1cnc([N+](=O)[O-])n1)=N\NC(=O)c1ccccc1F	1.4	10.7*	0.5	1.2	0.8	0.7
Cc1cc(C(=O)Nc2cccc3cccnc23)ccc1[N+](=O)[O-]	-2.4	3.8	5.9*	-0.2	0.4	0.3
C[C@H]1CN([C@@H](C)CO)C(=O)c2cccc(NC(=O)c3ccc(-c4nccs4)cc3)c2O[C@@H]1CN(C)C(=O)NC1CCCCC1	.	2.9	0.1	-0.2	-1.7	0.5
Cc1ccc(CN2CCC(n3nccc3NC(=O)CCOc3ccccc3)CC2)cc1C	.	-1.3	-0.9	-1.6	-1.5	-0.1
COc1cccc(C2c3[nH]c4ccccc4c3CCN2Cc2cnc(C)s2)c1OC (configuration not stated)	0.8	0.4	3.2	-0.1	1.1*	-0.4
SMILES	Wee1 degr inh	hgDAF12 agonist	hcDAF-12 act	DAX1 inh-1	ssDAF12 agonist	DAX1 inh-2
COc1cccc2oc3cc(C#CC4(O)CCCCC4)ccc3c(=O)c12	.	6.2	5.8*	4.0*	0.5	1.4
Nc1ccccc1-c1nnc(-c2ccccc2N)n1N	4.0	9.1	6.0*	0.9	2.0*	1.9
COCCN(C(=O)c1cc(S(=O)(=O)N2CCCCC2)ccc1Cl)c1c(N)n(CC(C)C)c(=O)[nH]c1=O	.	1.9	0.1	-0.1	0.0	-0.1
CCS(=O)(=O)c1ccc2oc(Nc3ccc(C(C)C)cc3)nc2c1	1.9	3.6	-2.5	0.0	-1.5	-1.3
Cc1ccc(N/C=C/C(=O)c2ccco2)c(O)c1	-1.6	-0.3	-0.6	0.7	-1.5	6.1*
CC(C)(C)NC(=O)c1ccccc1-c1nc2ccccc2s1	0.1	-0.2	1.3	-0.8	1.6*	-0.2
O=C(c1ccco1)N1N=C2CCCCCC2C1(O)C(F)(F)F (configuration not stated)	10.6*	0.4	-1.1	0.3	-1.4	0.1
CCN=C1NN=C(c2ccc(C)cc2)CS1	6.0	8.4	1.9	1.2	-0.5	0.2
CCCOc1ccc(C(=O)Nc2ccc(Cl)cn2)cc1	-1.6	10.0	5.8*	3.4	0.0	-0.6
CCN(CC)c1ccc(C2Nc3cccc4cccc(c34)N2)cc1	.	8.0	4.0	0.6	0.2	0.5
O=C(NC(=S)N1CCCC1)c1ccccc1F	.	-0.6	-1.2	1.6	-1.4	0.3
c1cncc(-c2nnc(SCCSc3nnc(-c4cccnc4)o3)o2)c1	-0.2	.	.	.	.	.
O=C(NCC1CCCCC1)c1ccc2nc([C@@H]3O[C@H](CO)[C@H](O)[C@H](O)[C@H]3O)[nH]c2c1	.	-2.3	-0.5	-0.3	-1.1	.
COc1ccc(-c2cc(=O)oc3cc(O)ccc23)cc1	.	3.9	-1.0	0.1	-0.6	-0.5
CCCS(=O)(=O)NC(=O)C1(C)CCCN(C(=O)c2cc(-c3cccs3)oc2C)C1 (configuration not stated)	.	-1.7	-1.2	-0.5	-0.2	.
COC(=O)[C@H]1C[C@@]2(O)CN(S(=O)(=O)c3ccc(C)cc3)C[C@@]2(OC(=O)NCc2ccccc2F)C[C@H]1C(=O)OC	.	-1.6	0.8	1.1	-0.4	2.0
COc1ccc(OC)c(CN2CCN(C(=O)c3cccc(S(=O)(=O)Nc4ccc(C)cc4)c3)CC2)c1	.	-2.2	-1.1	-2.5	-1.7	-1.2
Nn1cnc2c([nH]c3ccccc32)c1=O	-1.5	-0.2	4.1	-0.8	0.8	0.0
Cc1ccc(-c2cc(C(=O)N3CCOCC3)no2)cc1	.	7.5	1.8	1.2	0.1	-2.2
CCn1c(/C=C\c2ccccc2C)nc2ccccc2c1=O	2.6	3.4	0.1	-0.7	-2.0	-0.6
O=C(OCc1nnc(-c2ccc(Cl)cc2)o1)C12CC3CC(CC(O)(C3)C1)C2	9.8*	5.9	2.3	0.0	-0.3	-0.2
CCCCC[C@H](C)N1C[C@@H](COCc2ccccc2)Oc2cc(N3CCC[C@H]3COC)ccc2S1(=O)=O	.	2.1	0.3	0.5	-0.3	.
